This note sets out measurements from the supplement of paper PMC10105736.

A number with no mark means an inactive call.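 How the source made its calls: active = MAPPIT score above the 99th percentile of random reference set scores in the same batch; inactive = at or below it.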

Common to all, as to experiment: MAPPIT interaction score (arbitrary units); higher = stronger binary interaction signal, active = hit call of the paper
One assay has as its target Dysb. The settings on record: pair source set: Lit-BM-16.
The next assay deals with E(spl)m4-BFM. The following applies: MAPPIT configuration: N-C; pair source set: RRS.
For another assay, the target named is EMC2B. The settings on record: MAPPIT configuration: N-C; pair source set: Lit-BM-16.
Another assay has as its target Dpm3. The settings on record: MAPPIT configuration: N-C; pair source set: screen_3.
The target in another assay is Dpit47. The settings on record: pair source set: RRS.
The target of another assay is Vps51. The settings on record: MAPPIT configuration: N-N; pair source set: Curagen_high_conf.
The target of a further assay is Elal. The settings on record: MAPPIT configuration: N-N; pair source set: Finley_Y2H.
Another assay concerns the target E(z). The following applies: pair source set: Lit-BM-16.
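Further: HEK293T cells with Epo stimulation, STAT-responsive firefly luciferase reporter, fold induction versus unstimulated cells divided by the larger fold induction of two negative controls lacking either bait or prey.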

B1: Snapin (protein)
chain: MDSDSTVTSLEENTENFCTNPTRDILAEGITNLFKPTIERLDERVASTIQLQAELRGQLDALAAQLRDIEKAQSQIPEFADKVKELLNVKHKVTVISNVLVTSQERLTGLHKLIEKEQRRRQALLDSALSTNIS
Consider B1, for which the figures for the MAPPIT interaction score with Dysb (MAPPIT configuration: N-C) and in the assay with Dysb (MAPPIT configuration: N-N) were -2.54 and 0.529, respectively.

B2: RFeSP (protein)
chain: MMNAVSRAYVRGGAQVLSTGLKASGVAVNSMANRQAHTDLQVPDFSAYRRESVKDSRRRNDTAEERKAFSYLMVGAGAVGGAYAAKGLVNTFIGSMSASAEVLAMAKIEIKLSDIPEGKSVTFKWRGKPLFIRHRTAAEIETERNVPTSTLRDPEADDQRVIKPEWLVVIGVCTHLGCVPIANAGDWGGYYCPCHGSHYDASGRIRKGPAPLNLEVPTHEFPNEGLLVVG
As for B2, the MAPPIT interaction score with E(spl)m4-BFM was 0.917.

B3: EMC8-9 (protein)
chain: MCDYKVSERAYAKLIFHAAKYPHQAVNGLLLAEKTSKGSQVEIVDAIPLFHQCLYVTPMAEVALMLIDAHAEREGLVIAGYYAAPENFYDNQVDKTPAAKIADKIQENFKNACFVVVDNKLMTLQHDRAAIQVFNCPGDSGARWSKAKFTLSQASDTLEGVSLLLKRGAMRDLVDFDNHLDNPDKNWTNDFLNQPLNDLQKLY
As to B3, the MAPPIT interaction score with EMC2B is -4.28.

B4: BomBc1 (protein)
chain: MKCLILSFAIFVVLASQATAGNVIIGGVCQDCSPPVAENVVVGGQSYRTGRPGQGTVYINSPGAYLGALDGPIRRTGAGGGGGGGAQYPDGYSGRLPGGTYLHNKDCVGCSISGGGD
Take B4: the MAPPIT interaction score in the assay with Dpm3 is 0.481.

B5: Os-C (protein)
chain: MGFHMGRQLLLSGFLLVMLQMVTQTQARPQDVITVAGEETEVVIKREGDDDGDDDDSSSEETVEDSEESRRRRREVNTDNTPSARAVIPGEQVVPILLEAILPSVDAAGDRFARSVQFLKNLTPGSELFAVEKNE
On to B5, for which the values for the MAPPIT interaction score with Dpit47 (MAPPIT configuration: N-C), with Dpit47 (MAPPIT configuration: N-N) and in the assay with Vps51 were 1.62, 0.00721 and -0.071, respectively.

B6: mgr (protein)
chain: MTGIMDSVEMPKLPENQKTFAGIPEAVFLEEIDTFMSQPENENCEKVLQRLDEQHGKYRFMACNLEARRRKLKSQIPDLERSLEMVNVLRKEDEERETQFLLSDQVFIKTLVPPTKTVYLWLGASVMLEYPLDEAEALLNQNITSAVGNLKSVEHDQDFLRDQITTTEVNMARVYNWGVKKRQAATKTTATTPS
With B6, the MAPPIT interaction score in the assay with Elal is 0.515.

B7: pho (protein)
chain: MAYERFGIILQSEQYDEDIGNTKVNQKMNEGNHYDLHRKNAFDRIIHSESKKGDNVINYNIHENDKIKAADNIFSSKLKMNPNMSYEMNINCFKNIGYGENQETSKVLTNSLSNNDINTEESGVVDKNSPFLTLGTTILNSNGKSRRWEQKLVHIKTMEGEFSVTMWASGISDDEYSGSDQIVGASDLLKGKEEFGIDGFTSQQNKEYQKMESKFTNAQTLEMPHPISSVQIMDHLIKERGNLSQENNISERILSKTTLSFEEPILLPDSSSIELVNETAAMTINNHRTLSNHTGNTGDLHALPSSVPFRIGLHEGQVNDCLSTISQSTHQDNTDSTGCGEMNLSEVTVSYTNDKKIACPHKGCNKHFRDSSAMRKHLHTHGPRVHVCAECGKAFVESSKLKRHQLVHTGEKPFQCTFEGCGKRFSLDFNLRTHVRIHTGDRPFVCPFDACNKKFAQSTNLKSHILTHAKAKRNTSISGKSGCSNAESNSQSEDTSANYVKVELQDSVTENHVPFVVYAD
Consider B7, for which the MAPPIT interaction score is 0.498 with E(z) (MAPPIT configuration: N-C) and 0.583 with E(z) (MAPPIT configuration: N-N).

B8: Pcl (protein)
chain: MMNNHFHLQHDHPPQNVAHPFMQQPSTAVPSAPPATYGYLAQPAGQQPQWMTTTYQILPPSVGPATVAKRYYATTGPQTTHPTHPSTIQITNSFAQQSTPPKQQAATSCSPFKANNIRIISTAPSVYSLNKPPQEAHSTYAPVQSYYLPSGGGQTAGQINLLAASGTGKQLQPPPLVPVTNSTSPPSTVVLDRINICINNHYTETPTSLSSSLTTAQQPSPIIPAIQHKAILPLIDSSTADSSSCSSSSVSSSSYSGTATTSAAVVIVDEPDSTTTTPQTPPTTPEAMSSPGKSSPSPPLLATQSLLKGVNSMKPSFKTVEAAPPTPPTPPSPPPPPPAPPVAAPSPAVTYALQEDVFIKCNDGRFYLGTIIDQTSDQYLIRFDDQSEQWCEPDKLRKLGGGSSITAGGGGASTTESTNTSPSGPMCVACKRSDIEDVVEICERCGRGYHRGCTVEIVTGSGIWSCKRCAKPMKMQQPVSHKITKPAGICRQLPYHADKLSWDEKHRVNEEQIYCYCGKPGKFDHNMLQCCKCRNWFHTQCMQNFKKKLLRGDMFFVFCCTVCNNGIEFVRRMQIEWVDVLHIALYNLRKHQHQKYHHLLNDIWPFILEQRHQLPICEKWRTLPETALMERLKQTLKDYSDRFVCGREFKRAPAFYALRHSGPPHIPKVFLEPHEELSDELLEKRFKLMLMPEEPDEGANELPKRVPKDVYEFNTDEDDPVETSEDEIPIKQIIEKAKKQAAQKADKHDELPLKPDLADDNANDGDPGKLPAPIPPLLDANSSRKRKAFRLSKRYDNSRNHCDLSSDENSSSSRGTSSLDLIIPPPVNFLGRNNPFLMATPKKASQGRSISVGTGVGVNGIINSIFKLKGTSKEQPRMVRTIKRRLSAKDITIGPNQEVRRRRTRRLTTAIEVISTTTINPIPSHYLPIYAKDLQPPAPPMGKPTHGRLLRQRPQKQSPSQSRRNSTSSTATSSSSNGIGAPGHSMLDLKQSVNKYFGGAMNRIDAGEPFAIRAKRRMGNGQVQYLVEWGGDTATTAIGLLGN
With B8, the MAPPIT interaction score with E(z) (MAPPIT configuration: N-C) was 0.709; with E(z) (MAPPIT configuration: N-N), 3.05 (active).
